Assay [1] in a line: qHTS assay to identify small molecule antagonists of the thyroid receptor (TR) signaling pathway (AID 743065). Also: nearly all actives have a fitted effect of over 55% in size. Also: potency is read from the fitted curve at half-maximal effect. The procedure, abridged: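 GH3.TRE-Luc rat pituitary cells carrying two TR response elements driving luciferase were plated for 4 h, given compound plus 1 nM T3 (final), and incubated 23.5 h at 37 C. ONE-Glo luminescence measured reporter inhibition; CellTiter-Fluor fluorescence tracked cytotoxicity.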
(In qHTS, concentration-response curves come from the screen itself.)

The test system of assay [2] is thyroid hormone receptor (rat, GH3 cells). The assay can be described thus: qHTS assay to identify small molecule agonists of the thyroid receptor (TR) signaling pathway (AID 743066; calls by dose curve).
Assay [3] is described as follows: qHTS assay to identify small molecule antagonists of the estrogen receptor alpha (ER-alpha) signaling pathway - cell viability counter screen (AID 743074; calls by dose curve;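 also: HEK293 cells carrying ER-alpha-UAS-bla reporter stimulated with 17beta-estradiol; nearly all actives have a fitted effect of over 45% in size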).
Assay [4] is described as follows: qHTS assay to identify small molecule antagonists of the estrogen receptor alpha (ER-alpha) signaling pathway using the BG1 cell line - cell viability counter screen (AID 743081).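 Also: compound given together with 17beta-estradiol as the ER stimulus; series mostly up to about 70 µM; nearly all actives have a fitted effect of over 45% in size.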
A short description of assay [5]: qHTS assay to identify small molecule that activate the aryl hydrocarbon receptor (AhR) signaling pathway - cell viability counter screen (AID 743086).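 Also: HepG2 liver cells carrying the AhR DRE luciferase reporter; series mostly up to about 70 µM; nearly all actives have a fitted effect of over 45% in size.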 The gist of the method: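 HepG2-AhR-luc (HG2L7.5c1) cells, 4000/well, were preincubated 5 h at 37C, exposed to compound in qHTS format for 24 hr at 37C, then given CellTiter-Fluor for 30 min; viability was read as fluorescence in the reporter wells.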

Assay [6] in a line: qHTS assay to identify small molecule antagonists of the peroxisome proliferator-activated receptor gamma (PPARg) signaling pathway - cell viability counter screen (AID 743194). Also: nearly all actives have a fitted effect of over 55% in size. The gist of the method: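 PPARg-UAS-bla HEK293H cells were plated, rested 5 h at 37 C, then treated with compounds plus rosiglitazone (50 nM final) for 17 h at 37 C; viability was then read by CellTiter-Glo luminescence after 30 min at room temperature.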

Assay [7] is described as follows: qHTS assay for small molecule agonists of the antioxidant response element (ARE) signaling pathway - cell viability counter screen (AID 743203; calls by dose curve; also: nearly all actives have a fitted effect of over 55% in size). The procedure, abridged: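 Seeded at 2,000 cells/well, ARE-bla HepG2 cells were incubated 5 hrs before compound addition. After 16 hrs of treatment at 37C with 5% CO2, CellTiter-Glo reagent was added and luminescence read 30 min later.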

The nature of assay [8]: qHTS assay for small molecule activators of the heat shock response signaling pathway - cell viability counter screen (AID 743209). Also: nearly all actives have a fitted effect of over 50% in size. The gist of the method: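 First, HSE-bla HeLa cells were seeded at 1500 cells/well and kept overnight at 37 C. Next, compounds were pinned in and incubated 5 h. After the FRET substrate step, CellTiter-Glo was added and luminescence read 30 min later.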

Assay [9] in a line: qHTS assay for small molecule activators of the heat shock response signaling pathway (AID 743210; active = well fitted activation curve with a large enough effect in the signal ratio in the repeat runs, with a control signal flat, not every such curve was filed as active; the % refers to the signal ratio;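 also: HeLa cells with beta-lactamase reporter driven by heat shock elements; series mostly up to about 63 µM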). The gist of the method:
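Reporter gene assay: HeLa cells stably bearing an HSE-bla construct, compound treatment 5 h at 37 C, LiveBLAzer substrate 2.5 h at RT, fluorescence intensity.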

Assay [10] can be described thus: qHTS assay to identify small molecule agonists of the peroxisome proliferator-activated receptor delta (PPARd) signaling pathway - cell viability counter screen (AID 743211). Also: nearly all actives have a fitted effect of over 55% in size. The gist of the method: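 Multiplexed format: after the 2 h room-temperature LiveBLAzer B/G FRET step, CellTiter-Glo was added to the same wells. Luminescence after 30 min gave cell viability; compound exposure was 17 h at 37C.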

The target in assay [11] is Estrogen receptor (Homo sapiens) (UniProt P03372). As to the kind of experiment: qHTS assay to identify small molecule antagonists of the estrogen receptor alpha (ER-alpha) signaling pathway (AID 743069; active = well fitted curve in the direction sought with a large enough effect in the signal ratio in the repeat runs, not every such curve was filed as active; the % refers to the signal ratio). The procedure, abridged:
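Estradiol-stimulated ER-alpha-UAS-bla HEK293 cells, 18 hr compound exposure at 37C. LiveBLAzer B/G substrate, 2 hr RT, fluorescence read.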

For assay [12] the target is unchanged. The assay can be described thus: qHTS assay to identify small molecule agonists of the estrogen receptor alpha (ER-alpha) signaling pathway (AID 743075; calls by dose curve;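 also: HEK293 GripTite cells with ER-alpha and UAS-driven beta-lactamase reporter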).
For assay [13] the target is unchanged. The assay can be described thus: qHTS assay to identify small molecule agonists of the estrogen receptor alpha (ER-alpha) signaling pathway using the BG1 cell line (AID 743079). Also: nearly all actives have a fitted effect of over 20% in size.
A short description of assay [14]: qHTS assay to identify small molecule antagonists of the estrogen receptor alpha (ER-alpha) signaling pathway using the BG1 cell line (AID 743080; calls by dose curve;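 also: BG1 cells stimulated with 17beta-estradiol alongside compound; series mostly up to about 70 µM; nearly all actives have a fitted effect of over 25% in size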). The procedure, abridged:
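Luciferase inhibition measured with ONE-Glo after 30 min at RT in BG1Luc4E2 cells given test compounds and 17beta-estradiol for 21.5 h at 37 C; CellTiter-Fluor viability read in the same wells beforehand.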

Assay [15] addresses Aromatase (Homo sapiens) (UniProt P11511). The assay can be described thus: qHTS assay to identify aromatase inhibitors (AID 743083).
Assay [16] in a line: qHTS assay to identify aromatase inhibitors - cell viability counter screen (AID 743084).
Assay [17] addresses Aryl hydrocarbon receptor (Homo sapiens) (UniProt P35869). The assay can be described thus: qHTS assay to identify small molecule that activate the aryl hydrocarbon receptor (AhR) signaling pathway (AID 743085).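 Also: HG2L7.5c1 human HepG2 liver cells with stably integrated DRE-driven firefly reporter; series mostly up to about 70 µM; nearly all actives have a fitted effect of over 15% in size.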 The procedure, abridged:
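Reporter assay in engineered HepG2 line HG2L7.5c1, whose plasmid carries twenty dioxin responsive elements upstream of firefly luciferase. Treatment lasted 24 h at 37C; ONE-Glo luminescence gauged induction.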

The target in assay [18] is Peroxisome proliferator-activated receptor gamma (Homo sapiens) (UniProt P37231). As to the kind of experiment: qHTS assay to identify small molecule agonists of the peroxisome proliferator-activated receptor gamma (PPARg) signaling pathway (AID 743094; active = well fitted activation curve with a large enough effect in the signal ratio in the repeat runs, not every such curve was filed as active; the % refers to the signal ratio). The procedure, abridged: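 Quantitative HTS agonist mode: stable HEK293H line with UAS-beta-lactamase reporter under PPARg control, 17 h compound exposure at 37C, fluorescence after 1 h FRET substrate loading at room temperature.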
Sequence of Peroxisome proliferator-activated receptor gamma (Homo sapiens) (P37231 whole entry, looked up): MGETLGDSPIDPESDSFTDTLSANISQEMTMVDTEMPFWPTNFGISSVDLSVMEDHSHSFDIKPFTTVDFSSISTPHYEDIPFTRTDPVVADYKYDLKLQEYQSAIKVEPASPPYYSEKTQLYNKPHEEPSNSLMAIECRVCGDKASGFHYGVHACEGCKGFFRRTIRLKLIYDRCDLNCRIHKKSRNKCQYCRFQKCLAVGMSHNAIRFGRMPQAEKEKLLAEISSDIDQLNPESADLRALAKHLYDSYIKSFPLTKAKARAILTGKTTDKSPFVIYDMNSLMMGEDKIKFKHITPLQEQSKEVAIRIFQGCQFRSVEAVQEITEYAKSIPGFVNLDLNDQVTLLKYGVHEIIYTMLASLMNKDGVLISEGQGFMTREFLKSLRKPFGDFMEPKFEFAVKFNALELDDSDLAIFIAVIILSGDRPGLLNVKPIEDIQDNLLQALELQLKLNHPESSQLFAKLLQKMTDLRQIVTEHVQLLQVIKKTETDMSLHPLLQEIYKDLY

For assay [19] the target is unchanged. The assay can be described thus: qHTS assay to identify small molecule antagonists of the peroxisome proliferator-activated receptor gamma (PPARg) signaling pathway (AID 743191; calls by dose curve; also: series mostly up to about 63 µM; nearly all actives have a fitted effect of over 30% in size). The gist of the method:
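GeneBLAzer PPARg UAS-bla HEK293H cells carrying a UAS-driven beta-lactamase reporter were plated at 3000 cells/well, preincubated 5 h at 37C, then given compound for 17 h at 37C; LiveBLAzer B/G FRET substrate was read after 1 h at room temperature.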

Assay [20] in a line: qHTS assay for small molecule agonists of the antioxidant response element (ARE) signaling pathway (AID 743202; active = well fitted activation curve with a large enough effect in the signal ratio in the repeat runs, not every such curve was filed as active; the % refers to the signal ratio). The gist of the method: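 Compounds delivered in DMSO to ARE-bla HepG2 cells (2,000 cells/well, pre-incubated 5 h) and left 16 h at 37 C. LiveBLAzer B/G FRET substrate then added for 2 h at RT before fluorescence reading.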

Records with an inconclusive call do not appear. Unmarked numbers belong to inactive results. The source made the active and inactive calls. Unless noted, calls follow the shape of the dose curve; as a rule, active = well fitted curve in the direction sought with a large enough effect in the repeat runs; inconclusive = weak or mixed curves; inactive = no such curve, though single readings can be large; an effect the other way counts as inactive or inconclusive.

Sequence of Aromatase (Homo sapiens) (P11511 whole entry, looked up): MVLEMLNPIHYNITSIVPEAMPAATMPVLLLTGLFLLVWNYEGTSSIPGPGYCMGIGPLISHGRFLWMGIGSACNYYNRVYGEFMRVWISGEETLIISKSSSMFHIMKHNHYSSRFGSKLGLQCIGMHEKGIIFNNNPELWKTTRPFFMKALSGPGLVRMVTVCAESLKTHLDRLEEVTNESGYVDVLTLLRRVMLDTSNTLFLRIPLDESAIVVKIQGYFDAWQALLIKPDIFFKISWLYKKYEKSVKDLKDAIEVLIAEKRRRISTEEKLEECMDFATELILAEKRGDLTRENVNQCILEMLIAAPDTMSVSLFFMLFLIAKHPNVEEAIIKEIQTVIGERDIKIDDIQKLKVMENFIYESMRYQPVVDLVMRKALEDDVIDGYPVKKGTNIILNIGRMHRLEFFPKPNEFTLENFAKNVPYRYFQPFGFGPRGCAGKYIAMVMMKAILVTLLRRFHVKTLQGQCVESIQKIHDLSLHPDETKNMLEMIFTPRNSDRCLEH
Sequence of Estrogen receptor (Homo sapiens) (P03372 whole entry, looked up): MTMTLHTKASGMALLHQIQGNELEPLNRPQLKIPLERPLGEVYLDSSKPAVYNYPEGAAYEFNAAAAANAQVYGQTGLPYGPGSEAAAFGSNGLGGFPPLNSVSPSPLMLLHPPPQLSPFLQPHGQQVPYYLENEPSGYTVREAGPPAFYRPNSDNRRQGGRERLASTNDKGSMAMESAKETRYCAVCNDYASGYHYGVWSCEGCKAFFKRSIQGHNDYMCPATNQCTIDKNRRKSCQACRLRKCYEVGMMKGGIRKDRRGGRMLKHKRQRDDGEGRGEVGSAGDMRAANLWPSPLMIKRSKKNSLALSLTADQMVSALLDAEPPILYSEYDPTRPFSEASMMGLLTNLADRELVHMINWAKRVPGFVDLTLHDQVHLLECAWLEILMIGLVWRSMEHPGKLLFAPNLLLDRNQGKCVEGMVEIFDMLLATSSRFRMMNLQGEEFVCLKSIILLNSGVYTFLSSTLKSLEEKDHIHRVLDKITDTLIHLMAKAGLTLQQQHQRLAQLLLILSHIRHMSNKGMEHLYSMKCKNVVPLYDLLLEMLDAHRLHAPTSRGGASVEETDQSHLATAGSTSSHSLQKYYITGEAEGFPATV
Sequence of Aryl hydrocarbon receptor (Homo sapiens) (P35869 whole entry, looked up): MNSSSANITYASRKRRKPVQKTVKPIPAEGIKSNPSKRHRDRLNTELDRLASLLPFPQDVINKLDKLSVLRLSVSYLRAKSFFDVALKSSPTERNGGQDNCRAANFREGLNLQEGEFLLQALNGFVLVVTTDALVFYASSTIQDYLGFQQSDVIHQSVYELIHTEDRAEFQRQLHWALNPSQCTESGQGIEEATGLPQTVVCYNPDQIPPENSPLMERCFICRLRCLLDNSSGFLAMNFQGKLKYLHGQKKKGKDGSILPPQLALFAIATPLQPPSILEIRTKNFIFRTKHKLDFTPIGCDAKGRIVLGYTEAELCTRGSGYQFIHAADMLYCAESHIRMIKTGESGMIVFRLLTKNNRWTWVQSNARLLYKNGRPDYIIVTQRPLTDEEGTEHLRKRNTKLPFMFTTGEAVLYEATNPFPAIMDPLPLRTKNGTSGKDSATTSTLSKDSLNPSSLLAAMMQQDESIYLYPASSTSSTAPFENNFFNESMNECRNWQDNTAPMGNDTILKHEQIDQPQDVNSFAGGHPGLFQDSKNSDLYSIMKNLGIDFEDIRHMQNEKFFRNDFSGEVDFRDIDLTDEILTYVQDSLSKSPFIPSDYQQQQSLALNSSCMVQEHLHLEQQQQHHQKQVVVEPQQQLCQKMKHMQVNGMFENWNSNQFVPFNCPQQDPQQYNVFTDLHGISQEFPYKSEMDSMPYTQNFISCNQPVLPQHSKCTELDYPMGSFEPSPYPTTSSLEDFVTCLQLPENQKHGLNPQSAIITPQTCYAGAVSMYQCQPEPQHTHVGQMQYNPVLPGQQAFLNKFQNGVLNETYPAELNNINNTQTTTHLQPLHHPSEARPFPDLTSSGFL

For the compound `CCN(C=O)CC`, the Potency entry in [1], in assay [3] and in assay [5] was “inactive” throughout. Also, the outcome in [2], in assay [4], in [6], in assay [7], in assay [8] and in assay [9] was inactive. Moreover, the compound was classed as inactive in assay [10].
In the case of `CCCC[N+](C)(CCCC)CCCC`, the compound was classed as inactive in assay [2], in assay [4], in assay [15], in [6], in assay [7] and in assay [10]. The Potency entry in assay [11], in assay [3], in assay [12], in assay [13], in [14] and in [16] was “inactive” each time. Moreover, the Potency result in assay [17], in [5], in assay [18] and in assay [19] was “inactive” each time.
For `CCCn1cc[n+](C)c1C`, the Potency entry in assay [1], in assay [3], in assay [16] and in assay [5] was “inactive” each time. Besides, the outcome in [2], in assay [4], in assay [15], in assay [6], in [7] and in assay [8] was inactive. The compound was called inactive in [9] and in assay [10].
Consider `NC(=O)N1c2ccccc2CC(=O)c2ccccc21`, for which the Potency in assay [1] was 11.9 µM (active). Moreover, the compound was called inactive in [2], in [4], in assay [6], in assay [7], in assay [8] and in assay [9]. For the same compound, the call in assay [10] was inactive. Also, the Potency entry in assay [3] and in assay [5] was “inactive” each time.
`CCCC(C)C(=O)OCC` (stereo unspecified): the compound was classed as inactive in assay [2], in assay [4], in [15], in [6], in assay [7] and in assay [8]. In [10], the outcome was inactive. Besides, the Potency entry in assay [11], in assay [3], in assay [12], in [13], in [14] and in [16] was “inactive” in each case. The Potency result in assay [17], in [5], in assay [18], in [19] and in assay [20] was “inactive” in each case.
With `CCO[Si](OCC)(OCC)c1ccccc1`, the Potency result in assay [1], in assay [3], in assay [5] and in assay [20] was “inactive” in each case. The compound was called inactive in [2], in [4], in assay [6], in assay [7], in [8] and in assay [9]. Further, the call in [10] was inactive.
As for `CN1CCN(c2cc3c(nn2)Oc2ccccc2N3C)CC1`, the Potency entry in assay [1], in [3], in assay [16], in assay [5], in assay [18] and in assay [20] was “inactive” throughout. Moreover, the outcome in assay [2], in [4], in [15], in assay [6], in assay [7] and in assay [8] was inactive. The outcome in assay [10] was inactive.
Consider `CCCCCCCCCCCCCCC(=O)O`, for which the call in [2], in [4], in [15], in assay [6], in assay [7] and in assay [8] was inactive. In addition, the compound was called inactive in assay [9] and in assay [10]. Besides, the Potency result in assay [11], in assay [3], in [14], in assay [16], in [17] and in [5] was “inactive” throughout. Besides, the Potency result in assay [18] was “inactive”.
Consider `CCCCS(=O)(=O)N[C@@H](Cc1ccc(OCCCCC2CCNCC2)cc1)C(=O)O`, for which the compound was classed as inactive in assay [2], in [4], in assay [15], in assay [6], in assay [7] and in [8]. Further, the result in assay [10] was inactive. For the same compound, the Potency result in assay [11], in assay [12], in assay [13], in [14], in [16] and in [5] was “inactive” throughout. Also, the Potency result in assay [18], in [19] and in [20] was “inactive” throughout.

These data come from PubChem BioAssay (Tox21).
